Compound activity: PubChem, National Center for Advancing Translational Sciences (NCATS)
Shown are actives, neighbours in structure and some others; about 2.5% of the full set was active somewhere.
Cruzain noTriton = blocks cruzain activity in detergent-free assay | Potency, µM, inactives show max response, negative = inhibition, actives largely listed as inhibitors | purified cruzain, Z-FR-AMC fluorescence, no detergent | P25779 | hit rate 2.3% among 200,000 | AID 1476;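 also: plate controls were enzyme without inhibitor for no effect and buffer without enzyme for full effect; nearly all actives have a fitted effect of over 40% in size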
Target sequence (P25779 123-467 limits assumed): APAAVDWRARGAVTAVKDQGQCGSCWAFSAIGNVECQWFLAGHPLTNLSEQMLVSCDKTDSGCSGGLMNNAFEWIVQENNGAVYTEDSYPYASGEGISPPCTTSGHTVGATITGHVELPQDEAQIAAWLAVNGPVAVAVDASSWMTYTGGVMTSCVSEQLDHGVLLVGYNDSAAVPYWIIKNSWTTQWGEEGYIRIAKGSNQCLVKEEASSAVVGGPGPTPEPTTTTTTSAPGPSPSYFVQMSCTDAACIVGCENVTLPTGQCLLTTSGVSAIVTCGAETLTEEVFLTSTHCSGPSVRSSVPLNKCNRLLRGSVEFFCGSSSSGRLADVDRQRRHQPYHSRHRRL
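Detergent-free condition (0.00005% Triton X-100) in acetate buffer pH 5.5 with DTT. 1.5 nM enzyme and compound were pre-mixed 15 min, then 2 uM Z-FR-AMC substrate added; reaction progress from fluorescence change between first and third reads (60 s).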
Cruzain inh Det = inhibitors of Trypanosoma cruzi cruzain with detergent; P25779; purified cruzain, Z-FR-AMC fluorescence, 0.01% Triton; Potency, µM, for inactives: max response, negative = inhibition, usual class: inhibitors; hit rate 0.43% among 200,000; AID 1478;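 also: plate controls were neutral wells for no effect and buffer without enzyme for full effect; nearly all actives have a fitted effect of over 40% in size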
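Steps: dispense cruzain (1.5 nM final) in acetate buffer pH 5.5 with DTT and 0.01% Triton X-100; pin-transfer compounds; incubate 15 min RT; add Z-FR-AMC (2 uM final); read fluorescence every 30 s, using the 60 s intensity change.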
Starred values were filed as active, the others as inactive; ? = inconclusive. Calls follow the shape of the dose curve; as a rule, active = well fitted curve in the direction sought with a large enough effect; inconclusive = small, poorly fitted or top-dose-only effect, or another doubt; inactive = no such curve, though single readings can be large; an effect the other way counts as inactive or inconclusive. Potency is read from the fitted curve at half-maximal effect.

SMILES | Cruzain noTriton | Cruzain inh Det
O=c1c2ccccc2nc(SCc2nnc(-c3ccccc3Br)o2)n1-c1ccccc1 | 32µM* | -1%
CCOc1ccc(NC(=O)c2cnn(-c3ccc(C)c(C)c3)c2C2CCN(C(=O)OC(C)(C)C)CC2)cc1 | -1% | 1%
O=C(O)Cc1sc(N/N=C\c2ccccc2)nc1-c1ccccc1 | ? | -9%
COc1ccccc1C(=O)NC(=O)Nc1ccc(-n2nc(C(F)(F)F)cc2C(F)(F)F)cc1 | -7% | -2%
O=C(COC(=O)/C=C/c1ccc(Cl)cc1)Nc1ccccc1-c1ccccc1 | 10% | -4%
O=C(CC1S/C(=N/N=C/c2c[nH]c3ccccc23)NC1=O)Nc1ccccc1 (centres undefined) | ? | -6%
O=S(=O)(NCC(c1ccco1)N1CCN(c2ccccc2)CC1)c1ccccc1 (centres undefined) | 0% | -4%
CCOC(=O)c1c(S(=O)(=O)NCC(=O)Nc2cccc(SC)c2)c(C)n(C)c1C | 13% | 2%
Cc1ccc(-n2nc(CO)c(C(=O)NC(C)c3ccccc3)n2)cc1C (centres undefined) | -8% | -6%
Cc1ccc(C(=O)ON=C2CCN(c3ccc([N+](=O)[O-])cc3)CC2)cc1 | 32µM* | -3%
Cc1ccc(C(=O)c2oc3ccccc3c2NC(=O)c2cc(-c3ccccc3)on2)cc1F | -3% | 0%
COc1ccccc1N1CCN(c2ncnc3c2cnn3-c2cc(Cl)ccc2C)CC1 | 12% | 1%
O=C(Nc1nc(-c2ccc3ccccc3c2)cs1)C1CCN(S(=O)(=O)c2cccs2)CC1 | 3.2µM* | -2%
COc1ccc2c(c1)c(CC(=O)Nc1c(C)cccc1C)c(C)n2C(=O)c1ccc(Cl)cc1 | -12% | 1%
O=C(Cn1cnc2sc(-c3ccccc3)cc2c1=O)NCCc1ccccc1 | -23% | -1%
N#C/C(=C\C=C\c1ccccc1[N+](=O)[O-])c1nc(-c2ccc3c(c2)OCO3)cs1 | 20µM* | 2%
COc1ccc(C(=O)c2cn(CC(=O)Nc3ccc4c(c3)OCO4)c3ccc(OC)cc3c2=O)cc1 | 1% | -9%
O=C(Cc1ccccc1)Nc1ccccc1N1CCN(c2ccccc2)CC1 | -22% | -3%
COCCn1c(CNC(=O)c2cccc(N(C)C)c2)nc2cccnc21 | -1% | 1%
COc1cc2c(cc1NC(=O)COC(=O)C(CCSC)NC(=O)c1ccccc1Cl)oc1ccccc12 (centres undefined) | 25µM* | ?
CCNc1ncc2ncc(=O)n(C[C@H]3CCCO3)c2n1 | -14% | -15%
C#CCSC1=C(C#N)C(c2cccs2)C(C(=O)OCC)=C(C)N1 (centres undefined) | 20µM* | -7%
O=C(CN1C(=O)COc2ccc(S(=O)(=O)N3CCCCCC3)cc21)N1CCN(c2ccc(F)cc2)CC1 | 20% | -4%
CN(C)c1nc(N2CCOCC2)nc(N(c2ccccc2)c2ccccc2)n1 | ? | -1%
COc1ccc(NS(=O)(=O)c2cc(NC(=O)/C=C/c3cccs3)ccc2N2CCOCC2)cc1 | ? | -6%
SMILES | Cruzain noTriton | Cruzain inh Det
Cc1oc(-c2ccc(C(=O)NCc3ccccc3F)cc2)nc1COc1ccccc1 | 9% | -8%
CCOC(=O)c1ccc(NC(=O)CN(Cc2ccc(C)cc2)S(=O)(=O)c2ccc(C)cc2)cc1 | -4% | 0%
O=C(Nc1ccccc1)c1cn(-c2ccccc2)nc1-c1ccccc1 | 29% | -5%
CCOC(=O)c1cc(-c2ccccc2)sc1N | 25µM* | -12%
COc1ccc(NC(=O)CN(C)S(=O)(=O)c2ccc3c(c2)CCCN3C(C)=O)cc1Cl | 14% | -3%
CC(=O)c1cccc(NC(=O)c2nc(-c3ccccc3)n(-c3ccccc3C)n2)c1 | 7.9µM* | -6%
Cc1ccc(Cn2cc(/C=C(/C#N)C(=O)Nc3cccc(Cl)c3)c3ccccc32)cc1 | 7.9µM* | -3%
CCOC(=O)c1ccc(NC(=O)CCc2c(C)nc3c(c(C)nn3-c3ccccc3)c2C)cc1 | 6% | -2%
Nc1nc2c(ncn2C2OC(COC(=O)c3ccccc3)C(OC(=O)c3ccccc3)C2OC(=O)c2ccccc2)c(=O)[nH]1 (centres undefined) | 7.9µM* | -1%
CCCCC(CC)Cn1c(Oc2ccccc2)nc2c1c(=O)n(C)c(=O)n2C (centres undefined) | ? | -8%
COc1ccc(NC(=O)CSc2ccc3c4c(cccc24)C(=O)c2ccccc2-3)cc1 | 13µM* | 4%
Cn1nnc2c(NCc3ccc(Cl)cc3)ncnc21 | -5% | 0%
CSCCC(NC(=O)OC(C)(C)C)C(=O)NC(CC(C)C)C(N)=O (centres undefined) | -2% | -1%
O=C(NC(=S)Nc1nc(-c2ccccc2)cs1)c1cccs1 | ? | -4%
COC(=O)c1ccc(C23CC4(C2)[C@H](CN(Cc2ccc(-c5ccccc5)cc2)[C@@H]4c2ccccc2)C3c2ccccc2)cc1 (some centres undefined) | 7.9µM* | 2%
Cc1cccc(CCNC(=O)c2nn(C)c3c2CSc2ccccc2-3)c1 | -3% | -5%
Cc1ccc2oc(-c3cccc(NC(=S)NC(=O)c4cccs4)c3)nc2c1 | ? | 0%
CCOC(=O)/C(=C\Nc1ccccc1C(F)(F)F)Sc1ncc(C(F)(F)F)cc1Cl | ? | -3%
COC(=O)/C=C1\S/C(=N/N=C/c2ccccc2)NC1=O | 1% | -2%
COc1cccc(NC(=O)C2CCN(S(=O)(=O)c3ccc4[nH]c5c(c4c3)CCCCC5)CC2)c1 | 20µM* | -2%
O=C(N/N=C/CCc1ccccc1)c1ccc(CN2c3cccc4cccc(c34)S2(=O)=O)cc1 | ? | -1%
Cc1ccc(Cl)cc1NC(=O)Cn1c(SCC(=O)NCc2ccccc2)nc2ccccc21 | -3% | -1%
CN(C)c1ccc(NC(=S)NC(=O)/C=C/c2ccc(Cl)cc2)cc1 | 5µM* | 5%
CCOc1ccc(Br)cc1S(=O)(=O)Nc1ccc(NC(=O)c2ccccc2F)cc1 | 25µM* | -3%
Fc1ccccc1 | -1% | 5%
SMILES | Cruzain noTriton | Cruzain inh Det
COc1ccccc1CNc1nc2c(S(=O)(=O)c3ccc(C)c(C)c3)nnn2c2ccc(Cl)cc12 | -6% | 0%
Cc1ccc(S(=O)(=O)c2nc(-c3ccccc3)oc2SCC(=O)NC2CCCCC2)cc1 | 2% | -1%
CC(C)NC(=O)COC(=O)CNC(=O)c1cc(Cl)cc([N+](=O)[O-])c1 | 7.9µM* | 7.9µM*
COC(=O)c1ccc(NC(=S)NC(=O)c2cc(-c3ccccc3)nc3ccccc23)cc1 | 10µM* | -2%
CCOc1ccc(NC(=O)c2ccc3c(c2)nnn3C2CCCC2)cc1 | -6% | -1%
COc1ccc(-c2csc(C3=C(O)CN(Cc4ccc(Cl)cc4)C3=N)n2)cc1OC | -10% | -6%
O=C(CNc1cccc(Cl)c1)c1ccc(Cl)cc1 | 32µM* | 7%
COc1ccc(C(=O)CN2C(=O)N(c3ccc(C(C)=O)cc3)S(=O)(=O)c3ccccc32)cc1 | ? | -1%
COc1cccc(NC(=O)Cn2cc(C#N)c3ccccc32)c1 | 1% | -4%
COc1cc(NC(=O)c2cc(-c3cccc(OC)c3)n[nH]2)cc(OC)c1 | 13% | -8%
CC(C)Oc1ccc(Br)cc1/C=N\NC(N)=S | 0.032µM* | 0.25µM*
Cn1c(C(=O)N2CCN(C(=O)c3ccco3)CC2)cc2c(=O)n3ccccc3nc21 | ? | 25µM*
COc1ccc(/C=N/NC(=O)c2ccc(CN3c4cccc5cccc(c45)S3(=O)=O)cc2)cc1 | 16µM* | -9%
O=C(NCC(c1ccco1)S(=O)(=O)c1ccc(Cl)cc1)c1ccc(C(F)(F)F)cc1 (centres undefined) | -21% | -9%
